Results reported in PubChem BioAssay (Tox21).
Several values for one entry are separate records, joined by “and”; a condition that tells them apart may be missing. Identical values can stand only once. Inconclusive results are not listed. A call without a number means that no potency is given here. Activity calls are given as the source filed them. Unless noted, calls come from the whole dose curve; as a rule, active = well fitted curve in the direction sought with a large enough effect in the repeat runs; inconclusive = weak or mixed curves; inactive = no such curve, though single readings can be large; an effect the other way counts as inactive or inconclusive.

How the values were obtained:
[1] = qHTS assay for small molecules that induce genotoxicity in human embryonic kidney cells expressing luciferase-tagged ATAD5 (AID 651632); note: nearly all actives have a fitted effect of over 15% in size; note: potency is the fitted concentration of half-maximal effect
How it was run: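 Quantitative HTS in HEK293T expressing luciferase-tagged ATAD5, whose levels rise upon DNA damage. Exposure ran 16 hr at 37C and 5% CO2, with luminescence read 30 min after Amplite addition at room temperature.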

[2] = qHTS assay for small molecule agonists of the p53 signaling pathway - cell viability (AID 651633; calls by dose curve; note: nearly all actives have a fitted effect of over 30% in size; note: potency is the fitted concentration of half-maximal effect)
How it was run: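 p53RE-bla cells were treated with compound for 16 hours at 37 C. Cytotoxicity was then measured as CellTiter-Glo luminescence after 30 min at room temperature.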

[3] = qHTS assay for small molecule disruptors of the mitochondrial membrane potential - cell viability (AID 720634; calls by dose curve; note: nearly all actives have a fitted effect of over 20% in size; note: potency is the fitted concentration of half-maximal effect)
How it was run: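 ATP-based luminescent viability readout (CellTiter-Glo, 30 min, room temperature) in HepG2 cells multiplexed with the m-MPI membrane potential dye; compound exposure lasted 1 hr at 37 C.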

[4] = qHTS assay to test for compound auto fluorescence at 590 nm (red) in HepG2 cells (AID 720674)
How it was run: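 Fluorescence at 590 nm emission following 540 nm excitation was recorded from HepG2 wells one hour after compound transfer, with DMSO-only wells as vehicle and Rose Bengal sodium equivalency as the scale.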

[5] = qHTS assay to test for compound auto fluorescence at 535 nm (green) in HepG2 cells (AID 720675)
[6] = qHTS assay to test for compound auto fluorescence at 460 nm (blue) in HEK293 cells (AID 720678); note: potency is the fitted concentration of half-maximal effect
How it was run: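 Triamterene serves as the blue fluorophore standard. Compound signal at 405/460 nm is read in HEK293 wells (2,000 cells, 10% dialyzed FBS) after overnight treatment at 37C.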

[7] = qHTS assay to test for compound auto fluorescence at 590 nm (red) in HEK293 cells (AID 720679)
How it was run: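 We plated HEK293 cells in 10% dialyzed FBS medium, let them adhere for 4-5 hr, then added 23 nL compound. Overnight at 37C and 5% CO2 preceded fluorescence measurement at 540/590nm.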

[8] = qHTS assay to test for compound auto fluorescence at 535 nm (green) in HEK293 cells (AID 720680)
[9] = qHTS assay to test for compound auto fluorescence at 460 nm (blue) in HEK293 cell free culture (AID 720681); note: potency is the fitted concentration of half-maximal effect
How it was run: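 Compounds were added to cell-free DMEM with 10% FBS and fluorescence read directly. The blue channel used 405 nm excitation and 460 nm emission, with triamterene as the reference fluorophore.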

[10] = qHTS assay to test for compound auto fluorescence at 535 nm (green) in HEK293 cell free culture (AID 720682)
How it was run: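 Green-label autofluorescence (485 nm excitation, 535 nm emission) measured on compound added to cell-free culture medium (DMEM, 10% FBS). Output is expressed relative to fluorescein.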

[11] = qHTS assay to test for compound auto fluorescence at 590 nm (red) in HEK293 cell free culture (AID 720683)
How it was run: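 Cell-free wells of DMEM with 10% FBS received compound, and intrinsic fluorescence was read at excitation/emission 540/590 nm. Values expressed as equivalence to Rose Bengal sodium.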

[12] = qHTS assay to test for compound auto fluorescence at 590 nm (red) in HepG2 cell free culture (AID 720684)
How it was run: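 Auto fluorescence equivalency versus Rose Bengal sodium, red channel Ex/Em 540/590 nm; compounds in cell-free MEM/10% FBS; DMSO vehicle control.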

[13] = qHTS assay to test for compound auto fluorescence at 460 nm (blue) in HepG2 cell free culture (AID 720685); note: potency is the fitted concentration of half-maximal effect
How it was run: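 Cell-free plates of MEM plus 10% FBS received 23 nL compound or DMSO vehicle; blue-channel (405/460 nm) intensity scored against triamterene as reference fluorophore.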

[14] = qHTS assay to test for compound auto fluorescence at 460 nm (blue) in HepG2 cells (AID 720687); note: potency is the fitted concentration of half-maximal effect
How it was run: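 HepG2 cells in MEM with 10% FBS, attached overnight at 37 C, were exposed to compound or DMSO for 1 hr at 37 C, 5% CO2. Blue fluorescence was read at 405/460 nm, with triamterene as reference fluorophore.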

[15] = qHTS assay to test for compound auto fluorescence at 535 nm (green) in HepG2 cell free culture (AID 720686)
[16] = molecular target: Glucocorticoid receptor (Homo sapiens) (UniProt P04150); assay: qHTS assay to identify small molecule agonists of the glucocorticoid receptor (GR) signaling pathway (AID 720691; active = well fitted activation curve with a large enough effect in the signal ratio in the repeat runs, not every such curve was filed as active; the % refers to the signal ratio); details: GR-bla HeLa, beta-lactamase reporter ratio, 18 h; activation: at 62.4 µM (top of the series)
Chain of Glucocorticoid receptor (Homo sapiens) (P04150 whole entry, looked up): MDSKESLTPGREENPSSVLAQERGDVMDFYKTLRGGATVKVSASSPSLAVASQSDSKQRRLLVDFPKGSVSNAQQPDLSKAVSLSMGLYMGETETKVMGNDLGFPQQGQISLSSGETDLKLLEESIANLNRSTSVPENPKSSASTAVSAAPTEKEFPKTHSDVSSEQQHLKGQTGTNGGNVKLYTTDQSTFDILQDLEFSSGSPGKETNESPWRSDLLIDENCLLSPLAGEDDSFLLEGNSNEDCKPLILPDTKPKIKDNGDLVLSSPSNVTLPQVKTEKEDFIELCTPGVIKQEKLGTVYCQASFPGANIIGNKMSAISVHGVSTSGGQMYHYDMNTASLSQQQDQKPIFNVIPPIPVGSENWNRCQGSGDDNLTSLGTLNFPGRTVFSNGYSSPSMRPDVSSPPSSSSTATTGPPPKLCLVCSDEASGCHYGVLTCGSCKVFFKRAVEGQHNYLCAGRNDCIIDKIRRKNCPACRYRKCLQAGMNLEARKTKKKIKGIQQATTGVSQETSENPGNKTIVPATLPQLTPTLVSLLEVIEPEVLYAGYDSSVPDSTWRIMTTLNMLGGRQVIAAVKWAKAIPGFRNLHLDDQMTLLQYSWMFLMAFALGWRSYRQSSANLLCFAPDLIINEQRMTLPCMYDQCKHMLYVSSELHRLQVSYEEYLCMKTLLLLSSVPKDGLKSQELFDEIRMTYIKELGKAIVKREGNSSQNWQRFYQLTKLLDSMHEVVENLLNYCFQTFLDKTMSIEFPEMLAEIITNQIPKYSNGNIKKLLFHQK
How it was run: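 Cells: GR-bla HeLa, endogenous GR with stably integrated GRE-beta-lactamase reporter. Treatment 18 h, 37 C, compounds delivered in DMSO. Detection via LiveBLAzer B/G FRET substrate, 2 h RT, fluorescence intensity.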

[17] = qHTS assay for small molecules that induce genotoxicity in human embryonic kidney cells expressing luciferase-tagged ATAD5 - cell viability (AID 651634; calls by dose curve; note: nearly all actives have a fitted effect of over 25% in size; note: potency is the fitted concentration of half-maximal effect)
How it was run: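 After 15.5 hr incubation with compound at 37C, 5% CO2, HEK293T ATAD5-luciferase cells received CellTiter-Fluor reagent; fluorescence intensity was quantified following 30 min at 37C.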

[18] = qHTS assay for small molecule disruptors of the mitochondrial membrane potential (AID 720635); note: potency is the fitted concentration of half-maximal effect
How it was run: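 HepG2 cells exposed to compound 1 hr at 37C, then Mito-MPS dye 30 min. Ratio read of aggregate (540/590 nm) versus monomer (490/535 nm) fluorescence.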

[19] = molecular target: Glucocorticoid receptor (Homo sapiens) (UniProt P04150); assay: qHTS assay to identify small molecule antagonists of the glucocorticoid receptor (GR) signaling pathway (AID 720692; active = well fitted inhibition curve with a large enough effect in the signal ratio in the repeat runs, not every such curve was filed as active; the % refers to the signal ratio; note: potency is the fitted concentration of half-maximal effect)
How it was run: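 Quantitative HTS in antagonist format: HeLa cells expressing endogenous GR and a stably integrated GRE-bla reporter, stimulated with 5 nM dexamethasone (final) alongside test compounds for 18 h.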
Tags give direction and shape of the fitted curve or compound fluorescence and quenching.

| SMILES | Potency [1] | Potency [2] | Potency [3] | Potency [4] | Potency [5] | Potency [6] | Potency [7] | outcome [8] | Potency [9] | outcome [10] | Potency [11] | Potency [12] | Potency [13] | Potency [14] | Potency [15] | Potency [16] | Potency [17] | Potency [18] | Potency [19] |
| --- | --- | --- | --- | --- | --- | --- | --- | --- | --- | --- | --- | --- | --- | --- | --- | --- | --- | --- | --- |
| NC(=NCCCCCCN=C(N)/N=C(\N)Nc1ccc(Cl)cc1)/N=C(\N)Nc1ccc(Cl)cc1 | inactive | 38.2 µM (active) [middle of 4 runs] | inactive | inactive | inactive | inactive | inactive | inactive | inactive | inactive | inactive | inactive | inactive | inactive |  |  |  |  |  |
| O=[N+]([O-])c1ccccc1Nc1ccccc1 | inactive | inactive | inactive | inactive | inactive | inactive | inactive | inactive | inactive | inactive | inactive | inactive | inactive | inactive | inactive | inactive |  |  |  |
| O=C(NOCC1CC1)c1ccc(F)c(F)c1Nc1ccc(I)cc1Cl | inactive | 23.7 µM (active) |  |  | inactive | inactive |  | inactive | inactive | inactive | inactive | inactive | inactive | inactive | inactive |  | inactive | 8.41 µM (active) | 10.7 µM (active) |
| CCCCN1C(=O)[C@@H]([C@H](O)C2CCCCC2)NC(=O)C12CCN(Cc1ccc(Oc3ccc(C(=O)O)cc3)cc1)CC2 | inactive | inactive | inactive | inactive | inactive | inactive | inactive | inactive | inactive | inactive | inactive | inactive | inactive | inactive | inactive |  |  |  |  |
| CCC1OCC(COc2ccc(Oc3ccccc3)cc2)O1 (centres undefined) | inactive | inactive | inactive |  | inactive |  |  | inactive | inactive | inactive | inactive | inactive | inactive | inactive | inactive | inactive | inactive |  |  |
| CC(C)(C)CC(C)(C)c1ccc(O)c(Cc2ccc(Cl)cc2Cl)c1 | inactive | 13.3 µM (active) |  | inactive | inactive |  | inactive | inactive | inactive | inactive | inactive | inactive | inactive | inactive | inactive |  | 23.7 µM (active) | 1.68 µM (active) |  |
| Fc1ccc(C(c2ccc(F)cc2)N2CCN(C/C=C/c3ccccc3)CC2)cc1 | inactive | 3.76 µM (active) | inactive | inactive | inactive | inactive | inactive | inactive | inactive | inactive | inactive | inactive | inactive | inactive | inactive |  |  |  |  |
| CN(C)C(=O)C1(N2CCCCC2)CCN(CC[C@@]2(c3ccc(Cl)c(Cl)c3)CN(C(=O)c3ccccc3)CCO2)CC1 | inactive | 64.1 µM (active) |  | inactive | inactive | inactive | inactive | inactive | inactive | inactive | inactive | inactive | inactive | inactive | inactive |  | 64.1 µM (active) |  |  |
| CCCCCCCC/C=C/CCCCCCCC1=NCCN1CCO | inactive | 43.3 µM (active) | 54.5 µM (active) | inactive | inactive |  | inactive | inactive | inactive | inactive | inactive | inactive | inactive | inactive | inactive |  |  | 54.5 µM (active) |  |
| Nc1c2ccccc2nc2ccccc12 | inactive | inactive | inactive | inactive | inactive | 11.2 µM [fluorescent] (active) and 31.6 µM [fluorescent] (active) | inactive | inactive | 11.2 µM (active) and 15.8 µM (active) | inactive | inactive | inactive | 14.1 µM [fluorescent] (active) and 15.8 µM [fluorescent] (active) | 11.2 µM [fluorescent] (active) and 15.8 µM [fluorescent] (active) |  |  |  | 11.9 µM (active) and 4.27 µM (active) |  |
| C=CC(=O)OCC(CO)(COC(=O)C=C)COC(=O)C=C | 4.87 µM (active) and 5.45 µM (active) | 4.34 µM (active) |  | inactive | inactive | inactive | inactive | inactive | inactive | inactive | inactive | inactive | inactive | inactive | inactive |  | 12.2 µM (active) and 15.4 µM (active) |  |  |
| O=C1CCCCCN1SSN1CCCCCC1=O | inactive | inactive | inactive | inactive | inactive | inactive |  | inactive | inactive | inactive | inactive | inactive | inactive | inactive | inactive |  |  |  |  |
| CCN(C(=O)N(CC)c1ccccc1)c1ccccc1 | inactive | inactive |  | inactive | inactive | inactive | inactive | inactive | inactive | inactive | inactive | inactive | inactive | inactive | inactive | inactive | inactive |  | inactive |
| CCCCCCCCCCCCc1ccc(O)cc1 | inactive | 24.3 µM (active) | inactive |  | inactive |  | inactive | inactive | inactive | inactive | inactive | inactive | inactive | inactive | inactive |  |  | 2.73 µM (active) |  |
